# Results published in PubChem BioAssay (NCI).
# Compounds without any hit were thinned out: in the full panel of roughly 83,000, 20% have a hit.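 In brief: 96-well plates, 48 h treatment, single concentration, percent growth endpoint.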 Unmarked numbers belong to inactive results. Activity calls are given as the source filed them. The calls were made as follows: active = growth percent below 10; inactive = the rest.
# Tests used:
# Assay in all cases: NCI-60 one-dose screen, 48 h (100 = growth as untreated, 0 = no growth, -100 = all killed)
# [1] = system: HCT-15 colon; conditions: 10 µM unless noted
# [2] = system: HT29 colon; conditions: 10 µM unless noted
# [3] = system: SNB-75 CNS; conditions: 10 µM unless noted
# [4] = system: SNB-19 CNS; conditions: 10 µM unless noted
# [5] = system: U251 CNS; conditions: 10 µM unless noted
# [6] = system: PC-3 prostate; conditions: 10 µM unless noted
# [7] = system: SK-MEL-5 melanoma; conditions: 10 µM unless noted
# [8] = system: UACC-62 melanoma; conditions: 10 µM unless noted
# [9] = system: LOX IMVI melanoma; conditions: 10 µM
# [10] = system: SK-MEL-28 melanoma; conditions: 10 µM unless noted
# [11] = system: SK-MEL-2 melanoma; conditions: 10 µM unless noted
# [12] = system: EKVX NSCLC; conditions: 10 µM unless noted
# [13] = system: SN12C renal; conditions: 10 µM unless noted
# [14] = system: UO-31 renal; conditions: 10 µM unless noted
# [15] = system: TK-10 renal; conditions: 10 µM unless noted
# [16] = system: ACHN renal; conditions: 10 µM unless noted
# [17] = system: CAKI-1 renal; conditions: 10 µM unless noted
# [18] = system: A498 renal; conditions: 10 µM unless noted
# [19] = system: MOLT-4 leukemia; conditions: 10 µM unless noted
# [20] = system: CCRF-CEM leukemia; conditions: 10 µM unless noted
Compound,growth [1],growth [2],growth [3],growth [4],growth [5],growth [6],growth [7],growth [8],growth [9],growth [10],growth [11],growth [12],growth [13],growth [14],growth [15],growth [16],growth [17],growth [18],growth [19],growth [20]
COc1cc(C(=O)O)c(O)c(C(C)(C)C)c1,108%,109%,96.8%,98.9%,95.2%,97.6%,96.5%,104%,98.8%,109%,106%,102%,103%,92.9%,105%,109%,102%,96.3%,98.1%,–
O=C1Nc2ccccc2/C1=C\c1ccccc1O,93.3%,116%,64.9%,101%,93.5%,96.8%,92.6%,80.5%,84.8%,97%,107%,56.4%,92.5%,51.3%,124%,85.4%,88.6%,105%,74.6%,–
Nc1ncnc(Nc2ccc(C(F)(F)F)cc2)n1,103%,103%,87.5%,98.8%,94.2%,89.6%,99.6%,89.1%,100%,104%,103%,99.7%,99.8%,97.8%,109%,98.2%,93.2%,–,96.6%,116%
CC(C)N(C(=O)c1ccccc1)C(C)C,104%,107%,100%,113%,95.9%,98.9%,97.7%,108%,104%,105%,114%,104%,107%,104%,98.2%,108%,98.5%,86.6%,111%,–
Cc1ccc(Cc2ccc(C)cc2)cc1,101%,105%,101%,109%,101%,100%,101%,104%,99.4%,107%,99.6%,94.9%,110%,81.1%,107%,99.9%,99.8%,93.2%,97.2%,–
S=CN1CCCCC1,99.9%,108%,93.2%,109%,89.1%,99.3%,104%,106%,99%,103%,124%,96.7%,103%,89.1%,110%,107%,97.2%,–,109%,110%
CCOC(=O)C(=O)CC(=O)c1ccccc1,102%,103%,91.7%,100%,93.3%,89.4%,95%,93.3%,98.6%,106%,96.9%,97.4%,100%,85.3%,113%,94.8%,95.4%,–,104%,114%
CN(C)c1ccc2c(N(C)C)cc(N(C)C)nc2c1,92%,34.4%,92.5%,84.5%,90.8%,72.6%,100%,81.9%,87.7%,84.4%,143%,75.8%,83.1%,50.3%,104%,76.5%,68.6%,78.9%,80.3%,–
CCc1ccccc1C(=O)N(CC)CC,103%,106%,90.6%,105%,103%,102%,104%,99.5%,99.2%,102%,123%,96.6%,105%,91.1%,106%,104%,99.7%,–,96.4%,97.5%
Cc1ccc(S(N)(=O)=O)cc1Cl,104%,104%,91.8%,107%,103%,99.3%,103%,105%,114%,108%,103%,125%,106%,94.5%,107%,107%,101%,–,96.6%,102%
CC(c1ccccc1)N(C)C (centres undefined),109%,88.2%,59.5%,100%,102%,88.6%,99.6%,94.5%,113%,157%,84%,122%,99.7%,71.4%,135%,109%,96.5%,139%,84.3%,–
CC(=O)Nc1ncc(S(=O)(=O)c2ccc([N+](=O)[O-])cc2)s1,105%,108%,103%,114%,108%,101%,113%,102%,106%,111%,119%,114%,104%,79.4%,105%,115%,–,–,102%,101%
COc1c(CNC(=O)CCl)cc2[nH]c(C)cc2c1CNC(=O)CCl,70.5%,38.3%,69.6%,83.5%,10.3%,67.9%,44.1%,30.6%,34%,63.2%,54.9%,65.1%,53.7%,60.7%,74.1%,37.3%,–,–,51%,25.6%
COC(=O)c1ccc([N+](=O)[O-])c(C)c1,94.9%,121%,88.4%,119%,101%,93.4%,109%,107%,107%,102%,116%,109%,109%,79.9%,128%,97.1%,–,79.5%,112%,4.56% (active)
CC(=O)[C@@]1(O)CC[C@H]2[C@@H]3CC[C@@H]4CC(=O)CC[C@]4(C)[C@H]3[C@@H](O)C[C@@]21C,103%,100%,92.7%,103%,94.8%,86.1%,99.4%,94.7%,96.7%,99.4%,99.7%,88.9%,95.4%,91.7%,97.2%,101%,–,88.6%,94.5%,94.1%
CCCOCc1cn[nH]n1,106%,105%,98.1%,115%,96.1%,102%,106%,98.2%,98.6%,109%,104%,103%,105%,–,102%,110%,104%,100%,106%,109%
C=C1C(=O)C2CCC1C2 (centres undefined),99.8%,102%,103%,107%,109%,105%,105%,108%,106%,119%,101%,109%,104%,82.2%,109%,112%,101%,–,94.7%,–
CC(=O)O[C@H]1CC[C@]2(C)C3=C(C(=O)C[C@H]2C1(C)C)[C@]1(C)CC[C@H]([C@H](C)CCC(=O)O)[C@@]1(C)CC3=O,95.5%,89.7%,91.7%,108%,101%,92.4%,102%,106%,98.1%,105%,95.3%,90.8%,106%,92.2%,98.4%,103%,–,84.9%,98%,98.9%
